# Assays:
# [1] = molecular target: T1, 3-phosphoinositide-dependent protein kinase 1 (Homo sapiens) (UniProt O15530); details: at 0.1 µM;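 further: values are mean inhibition of PDK1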
# T1 sequence (whole entry): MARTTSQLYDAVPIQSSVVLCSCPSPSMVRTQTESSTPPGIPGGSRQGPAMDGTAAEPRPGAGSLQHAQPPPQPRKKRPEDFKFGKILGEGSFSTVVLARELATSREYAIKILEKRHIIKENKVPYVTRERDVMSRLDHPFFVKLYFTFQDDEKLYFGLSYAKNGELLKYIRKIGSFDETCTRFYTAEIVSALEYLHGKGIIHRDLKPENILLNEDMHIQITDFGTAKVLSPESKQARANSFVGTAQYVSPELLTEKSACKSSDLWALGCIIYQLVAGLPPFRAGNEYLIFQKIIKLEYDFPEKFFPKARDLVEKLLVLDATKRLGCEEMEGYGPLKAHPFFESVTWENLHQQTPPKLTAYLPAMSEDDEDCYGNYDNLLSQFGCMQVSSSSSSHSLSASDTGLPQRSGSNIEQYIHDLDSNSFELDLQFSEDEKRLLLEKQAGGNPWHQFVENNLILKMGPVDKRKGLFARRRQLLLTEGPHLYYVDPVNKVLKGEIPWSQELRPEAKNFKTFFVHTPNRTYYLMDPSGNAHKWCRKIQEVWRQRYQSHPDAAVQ
# [2] = molecular target: cAMP-dependent protein kinase catalytic subunit alpha (Homo sapiens) (UniProt P17612); details: at 0.1 µM
# [3] = molecular target: cAMP-dependent protein kinase catalytic subunit alpha (Homo sapiens) (UniProt P17612); details: at 1 µM
# [4] = molecular target: Protein kinase C alpha type (Homo sapiens) (UniProt P17252); details: at 0.1 µM
# [5] = molecular target: Protein kinase C alpha type (Homo sapiens) (UniProt P17252); details: at 1 µM
# [6] = molecular target: Protein kinase C beta type (Homo sapiens) (UniProt P05771); details: at 0.1 µM
# Sequence of Protein kinase C beta type (Homo sapiens) (P05771 2-671 limits assumed): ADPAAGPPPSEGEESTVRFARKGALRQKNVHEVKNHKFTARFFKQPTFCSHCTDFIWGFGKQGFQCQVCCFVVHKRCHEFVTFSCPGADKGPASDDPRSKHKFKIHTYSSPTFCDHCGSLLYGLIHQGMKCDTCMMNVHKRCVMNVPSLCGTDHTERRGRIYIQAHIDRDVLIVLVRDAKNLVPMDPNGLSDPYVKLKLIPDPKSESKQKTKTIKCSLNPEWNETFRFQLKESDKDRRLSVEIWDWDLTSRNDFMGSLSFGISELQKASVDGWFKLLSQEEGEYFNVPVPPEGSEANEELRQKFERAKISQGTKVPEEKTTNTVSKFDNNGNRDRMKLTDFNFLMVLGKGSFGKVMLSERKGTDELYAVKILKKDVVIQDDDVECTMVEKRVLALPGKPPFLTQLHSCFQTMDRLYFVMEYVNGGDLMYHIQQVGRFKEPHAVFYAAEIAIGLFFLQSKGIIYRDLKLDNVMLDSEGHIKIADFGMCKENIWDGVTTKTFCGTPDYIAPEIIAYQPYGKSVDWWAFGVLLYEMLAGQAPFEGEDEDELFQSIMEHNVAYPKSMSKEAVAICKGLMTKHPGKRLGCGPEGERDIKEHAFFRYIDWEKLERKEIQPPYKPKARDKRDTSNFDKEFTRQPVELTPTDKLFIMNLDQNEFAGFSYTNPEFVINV
# [7] = molecular target: Protein kinase C beta type (Homo sapiens) (UniProt P05771); details: at 1 µM
# [8] = molecular target: Protein kinase C eta type (Homo sapiens) (UniProt P24723); details: at 0.1 µM
# Sequence of Protein kinase C eta type (Homo sapiens) (P24723 whole entry): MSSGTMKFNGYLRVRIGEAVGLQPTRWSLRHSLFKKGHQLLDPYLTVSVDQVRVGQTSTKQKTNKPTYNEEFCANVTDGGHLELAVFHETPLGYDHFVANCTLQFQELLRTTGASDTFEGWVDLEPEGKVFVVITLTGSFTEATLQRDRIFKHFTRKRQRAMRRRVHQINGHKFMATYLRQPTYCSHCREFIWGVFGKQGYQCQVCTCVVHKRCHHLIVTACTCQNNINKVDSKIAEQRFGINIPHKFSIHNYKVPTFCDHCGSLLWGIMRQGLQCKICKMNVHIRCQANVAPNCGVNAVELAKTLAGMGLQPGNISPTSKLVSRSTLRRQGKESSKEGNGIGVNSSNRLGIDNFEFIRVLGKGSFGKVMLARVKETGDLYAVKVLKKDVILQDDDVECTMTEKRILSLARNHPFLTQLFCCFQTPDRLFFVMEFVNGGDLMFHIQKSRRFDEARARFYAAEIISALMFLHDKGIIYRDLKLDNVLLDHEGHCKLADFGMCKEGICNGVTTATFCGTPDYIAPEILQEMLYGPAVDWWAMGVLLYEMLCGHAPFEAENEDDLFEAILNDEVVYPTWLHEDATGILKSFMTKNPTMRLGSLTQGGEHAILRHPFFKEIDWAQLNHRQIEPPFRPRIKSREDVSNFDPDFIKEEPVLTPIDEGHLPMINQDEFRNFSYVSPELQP
# [9] = molecular target: Protein kinase C eta type (Homo sapiens) (UniProt P24723); details: at 1 µM
# [10] = molecular target: Protein kinase C gamma type (Homo sapiens) (UniProt P05129); details: at 0.1 µM
# [11] = molecular target: Protein kinase C gamma type (Homo sapiens) (UniProt P05129); details: at 1 µM
# [12] = molecular target: T2, Protein kinase C iota type (Homo sapiens) (UniProt P41743); details: at 0.1 µM
# T2 sequence (whole entry): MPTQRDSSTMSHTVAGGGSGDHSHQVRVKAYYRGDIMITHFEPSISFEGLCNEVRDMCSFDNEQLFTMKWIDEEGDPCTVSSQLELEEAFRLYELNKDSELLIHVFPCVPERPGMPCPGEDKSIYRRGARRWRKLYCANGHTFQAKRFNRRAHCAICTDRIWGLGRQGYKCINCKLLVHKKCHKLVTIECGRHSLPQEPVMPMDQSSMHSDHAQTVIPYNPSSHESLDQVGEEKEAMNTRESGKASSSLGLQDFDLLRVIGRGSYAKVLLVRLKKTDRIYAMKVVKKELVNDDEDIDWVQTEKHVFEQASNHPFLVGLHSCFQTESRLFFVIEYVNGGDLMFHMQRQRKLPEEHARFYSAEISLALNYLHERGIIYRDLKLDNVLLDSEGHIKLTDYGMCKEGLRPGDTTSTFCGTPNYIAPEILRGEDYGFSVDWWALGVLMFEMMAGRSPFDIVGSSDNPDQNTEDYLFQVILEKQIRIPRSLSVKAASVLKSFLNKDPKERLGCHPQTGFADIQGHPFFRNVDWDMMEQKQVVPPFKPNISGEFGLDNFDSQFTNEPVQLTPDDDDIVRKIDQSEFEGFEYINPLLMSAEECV
# [13] = molecular target: T2, Protein kinase C iota type (Homo sapiens); details: at 1 µM
# [14] = molecular target: Protein kinase C theta type (Homo sapiens) (UniProt Q04759); details: at 0.1 µM
# Sequence of Protein kinase C theta type (Homo sapiens) (Q04759 whole entry, looked up): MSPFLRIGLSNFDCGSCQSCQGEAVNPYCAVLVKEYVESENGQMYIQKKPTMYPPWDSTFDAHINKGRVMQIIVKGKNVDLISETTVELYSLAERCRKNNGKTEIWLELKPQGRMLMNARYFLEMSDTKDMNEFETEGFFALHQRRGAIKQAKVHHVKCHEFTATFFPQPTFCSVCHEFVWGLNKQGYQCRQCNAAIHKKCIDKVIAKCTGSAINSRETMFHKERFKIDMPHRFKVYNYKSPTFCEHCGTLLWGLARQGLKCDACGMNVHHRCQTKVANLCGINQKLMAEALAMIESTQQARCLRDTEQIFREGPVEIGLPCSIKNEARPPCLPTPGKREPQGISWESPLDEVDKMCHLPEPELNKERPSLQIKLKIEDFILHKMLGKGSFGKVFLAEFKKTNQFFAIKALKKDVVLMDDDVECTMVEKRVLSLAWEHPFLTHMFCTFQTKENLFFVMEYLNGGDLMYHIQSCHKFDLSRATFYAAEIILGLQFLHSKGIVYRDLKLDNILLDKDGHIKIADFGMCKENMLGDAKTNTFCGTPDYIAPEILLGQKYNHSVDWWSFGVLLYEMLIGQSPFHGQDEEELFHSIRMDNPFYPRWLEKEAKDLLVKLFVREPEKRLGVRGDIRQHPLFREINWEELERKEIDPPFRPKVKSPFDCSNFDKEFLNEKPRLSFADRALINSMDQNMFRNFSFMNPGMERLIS
# [15] = molecular target: Protein kinase C theta type (Homo sapiens) (UniProt Q04759); details: at 1 µM
# [16] = molecular target: Protein kinase C beta type (Homo sapiens) (UniProt P05771); details: at 0.1 µM; remark: listed apart in the source
# [17] = molecular target: Protein kinase C beta type (Homo sapiens) (UniProt P05771); details: at 1 µM; remark: listed apart in the source
# [18] = molecular target: T3, Serine/threonine-protein kinase D1 (Homo sapiens) (UniProt Q15139); details: at 0.1 µM
# T3 sequence (whole entry): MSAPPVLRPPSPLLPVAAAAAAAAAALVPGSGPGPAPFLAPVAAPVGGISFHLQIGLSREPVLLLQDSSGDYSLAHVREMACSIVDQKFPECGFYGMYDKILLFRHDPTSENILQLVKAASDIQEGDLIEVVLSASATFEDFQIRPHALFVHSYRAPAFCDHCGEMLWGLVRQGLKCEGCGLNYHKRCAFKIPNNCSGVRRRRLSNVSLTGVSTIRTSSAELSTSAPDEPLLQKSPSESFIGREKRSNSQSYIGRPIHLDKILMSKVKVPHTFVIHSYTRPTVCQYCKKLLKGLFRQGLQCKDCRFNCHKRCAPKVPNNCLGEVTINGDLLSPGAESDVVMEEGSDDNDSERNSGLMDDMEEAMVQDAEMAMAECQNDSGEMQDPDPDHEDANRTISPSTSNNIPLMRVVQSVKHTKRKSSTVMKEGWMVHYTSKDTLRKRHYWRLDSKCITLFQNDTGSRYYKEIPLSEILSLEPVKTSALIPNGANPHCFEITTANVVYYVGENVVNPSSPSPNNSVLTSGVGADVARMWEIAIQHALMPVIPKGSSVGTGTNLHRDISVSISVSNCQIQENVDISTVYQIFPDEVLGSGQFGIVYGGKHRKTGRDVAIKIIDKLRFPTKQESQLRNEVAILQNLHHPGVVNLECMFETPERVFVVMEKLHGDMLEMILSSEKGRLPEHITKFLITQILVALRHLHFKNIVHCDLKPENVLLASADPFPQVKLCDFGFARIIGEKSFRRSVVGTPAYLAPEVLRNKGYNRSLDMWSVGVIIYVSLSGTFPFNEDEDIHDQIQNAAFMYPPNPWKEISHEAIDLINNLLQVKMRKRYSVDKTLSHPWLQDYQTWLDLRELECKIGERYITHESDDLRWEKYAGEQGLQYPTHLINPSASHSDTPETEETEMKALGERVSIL
# [19] = molecular target: T3, Serine/threonine-protein kinase D1 (Homo sapiens); details: at 1 µM
# [20] = molecular target: T4, Serine/threonine-protein kinase D2 (Homo sapiens) (UniProt Q9BZL6); details: at 0.1 µM;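 further: reported percent inhibition values are means, part of the GSK PKIS kinase panel screen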
# T4 sequence (whole entry): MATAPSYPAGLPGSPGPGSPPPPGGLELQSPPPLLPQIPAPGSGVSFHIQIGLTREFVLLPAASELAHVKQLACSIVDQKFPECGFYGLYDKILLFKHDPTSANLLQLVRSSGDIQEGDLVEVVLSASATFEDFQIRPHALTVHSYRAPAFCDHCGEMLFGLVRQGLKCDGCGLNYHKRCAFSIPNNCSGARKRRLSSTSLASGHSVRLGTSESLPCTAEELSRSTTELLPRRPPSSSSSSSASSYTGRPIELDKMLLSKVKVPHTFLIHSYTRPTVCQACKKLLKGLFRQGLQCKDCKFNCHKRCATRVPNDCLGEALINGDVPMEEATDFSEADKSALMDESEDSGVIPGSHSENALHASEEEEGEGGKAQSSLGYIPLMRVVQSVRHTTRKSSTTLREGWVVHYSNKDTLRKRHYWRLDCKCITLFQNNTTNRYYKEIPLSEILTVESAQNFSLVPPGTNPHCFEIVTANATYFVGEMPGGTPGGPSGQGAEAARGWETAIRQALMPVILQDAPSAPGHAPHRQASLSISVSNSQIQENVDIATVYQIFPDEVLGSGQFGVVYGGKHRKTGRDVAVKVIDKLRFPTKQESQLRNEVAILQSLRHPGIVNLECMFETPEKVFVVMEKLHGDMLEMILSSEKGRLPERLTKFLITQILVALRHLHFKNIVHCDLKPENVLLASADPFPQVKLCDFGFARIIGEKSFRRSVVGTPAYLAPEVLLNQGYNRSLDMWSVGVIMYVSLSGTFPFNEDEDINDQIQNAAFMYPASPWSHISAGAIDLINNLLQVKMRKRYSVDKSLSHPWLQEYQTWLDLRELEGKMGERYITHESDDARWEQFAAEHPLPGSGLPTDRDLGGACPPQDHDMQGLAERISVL
SMILES,inhibition [1],inhibition [2],inhibition [3],inhibition [4],inhibition [5],inhibition [6],inhibition [7],inhibition [8],inhibition [9],inhibition [10],inhibition [11],inhibition [12],inhibition [13],inhibition [14],inhibition [15],inhibition [16],inhibition [17],inhibition [18],inhibition [19],inhibition [20]
CCS(=O)(=O)c1ccc(OC)c(Nc2ncc(-c3ccccc3Cl)o2)c1,4.14%,1.17%,1.75%,0.48%,1.87%,0.67%,0.07%,0.14%,0.6%,-2.72%,5.15%,0.15%,-1.52%,-0.01%,2.29%,-0.13%,2.01%,1.52%,1.41%,1.21%
CN(C)c1ccc2c(c1)/C(=C/Nc1ccc(S(N)(=O)=O)cc1)C(=O)N2,11.6%,1.77%,1.6%,0.48%,1.56%,0.94%,0.89%,2.02%,2.17%,0.64%,2.72%,2.24%,1.5%,1.16%,0.84%,1.61%,1.98%,2.16%,7.78%,1.23%
C#Cc1cccc(Nc2ncnc3ccc(OCCCCNCCS(C)(=O)=O)cc23)c1,1.83%,-0.23%,-0.04%,-2.51%,0.29%,1.6%,4.77%,0.97%,4.94%,3.27%,7.74%,2.69%,1.19%,3.71%,5.27%,1.93%,6.61%,2.59%,25%,4.1%
COc1ccc2ncn(-c3cc(O[C@H](C)c4ccccc4Cl)c(C(N)=O)s3)c2c1,0.22%,-1.47%,-1%,-2.81%,-1.38%,1.09%,2.58%,5.09%,3.95%,0.98%,2.27%,4.03%,3.88%,2.43%,2.69%,1.24%,2.97%,-0.01%,-0.79%,-0.02%
c1ccc(-c2n[nH]cc2-c2ccnc(-c3ccc(OCCN4CCOCC4)cc3)c2)nc1,1.56%,7.85%,3.77%,2.22%,1.97%,5.36%,3.85%,-2.82%,-2.18%,3.17%,4%,3.68%,4.56%,0.5%,-0.12%,3.96%,3.92%,10.3%,66.3%,16.2%
CN1CCN(CCCNc2nc3ccc(Oc4ccc(NC(=O)Nc5cc(C(F)(F)F)ccc5F)cc4)cc3[nH]2)CC1,2.91%,-1.46%,-0.98%,-2.39%,-1.52%,2.13%,1.42%,1.27%,1.68%,1.25%,2.83%,1.14%,1.05%,-0.2%,-0.32%,2.09%,2.68%,-0.88%,-1.77%,-2.52%
CS(=O)(=O)CCNCc1cc(-c2cc3c(Nc4ccc(OCc5cccc(F)c5)c(Cl)c4)ncnc3s2)cs1,2.06%,1.96%,1.98%,0.73%,1.44%,0.43%,1.19%,5.83%,7.05%,2.95%,0.58%,1.33%,1.53%,2.91%,4.44%,0.62%,2%,4.69%,8.12%,4.1%
O=C(Nc1ccc(Oc2ccc3[nH]c(NC(=O)c4ccccc4)nc3c2)cc1)Nc1cc(C(F)(F)F)ccc1F,1.16%,1.01%,1.45%,0.3%,1.8%,0.29%,3.18%,1.1%,4.58%,3.6%,3.66%,1.82%,0.93%,1.79%,2.18%,1.51%,4.95%,2.05%,3.41%,3.12%
NC(=O)Cc1ccccc1Oc1nccc(-c2c(-c3ccc(F)cc3)ncn2C2CCNCC2)n1,1.03%,1.37%,0.93%,0.35%,1.51%,-0.44%,3.18%,3.28%,0.22%,4.12%,0.76%,0%,0.16%,0.43%,-0.38%,1.22%,3.91%,4.86%,8.87%,4.63%
CCN(CC)Cc1ccc(Nc2nccc(-c3cnn4ncccc34)n2)cc1,0.96%,-0.94%,4.26%,0.47%,17.8%,0.22%,-5.55%,5.27%,7.25%,0.4%,7.9%,1.27%,2.03%,2.37%,4.84%,1%,6.38%,36.3%,65.6%,28.1%
FC(F)(F)c1cccc(Nc2nccc(-c3cnn4nc(-c5ccccc5)ccc34)n2)c1,-0.51%,1.63%,0.52%,-0.27%,0.87%,-0.86%,2.15%,2.08%,3.01%,2.43%,1.78%,0.68%,0.06%,1.79%,2.39%,1.28%,1.35%,2.1%,3.92%,1.86%
O=C(Nc1n[nH]c2nc(-c3ccco3)ccc12)C1CC1,2.58%,1.78%,4.07%,-0.2%,0.41%,-0.22%,-1.09%,-0.3%,1.42%,-0.6%,3.88%,1.28%,-0.15%,0.24%,-0.12%,0.74%,1.21%,0.7%,1.4%,-0.13%
COc1cc(Nc2ncc3c(C)nc(-c4cccc(C(F)(F)F)c4)n3n2)cc(OC)c1OC,3.64%,2.66%,2.72%,-0.1%,1.99%,0.93%,5.54%,6.38%,3.64%,2.47%,7.63%,0.74%,0.54%,1.87%,5.29%,1.35%,2.31%,1.48%,2.12%,1.81%

# Reference: ChEMBL document CHEMBL1961873, “Compounds: GSK PKIS; Assays: Nanosyn kinase panel” (2012)
